{"source": "PubChem BioAssay (NCATS)", "note": "Inconclusive results are not listed. Calls of active or inactive are those of the source. Calls come from the whole dose curve. Potency is the fitted concentration of half-maximal effect.", "data": [{"assay": "Primary qHTS to identify inhibitors of SARS-CoV-2 cell entry (AID 1645846); note: nearly all actives have a fitted effect of over 45% in size", "settings": "SARS-CoV-2 pseudovirus cell entry assay, luminescence; activity change, negative = inhibition: at 57.1 µM (top of the series) unless noted", "summary_of_the_method": "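Using luciferase-reporting pseudoviruses carrying Wuhan-Hu-1 spike, the screen tracks entry into stably ACE2-expressing cells over 48 hr. Activity is expressed relative to spike particles versus particles lacking any fusion protein.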", "units": {"activity change, negative = inhibition": "%"}, "values": [{"molecule": "CCn1c(=O)c(-c2ccc(-c3cncc(C)n3)cc2Cl)cc2cnc(NCCC3CCN(C)CC3)nc21", "Potency": "3.16 µM (active)"}, {"molecule": "CC(C)(O)CS(=O)(=O)Nc1ccc2c(c1)CCN(C(=O)COc1cccnc1)C2", "activity change, negative = inhibition": -97.4}, {"molecule": "Fc1ccc(-c2csc3ncnc(NCc4ccc5c(c4)OCO5)c23)cc1", "Potency": "10 µM (active)"}, {"molecule": "O=C1NC(=O)[C@@H](c2cn3c4c(cccc24)CCC3)[C@@H]1c1c[nH]c2ccccc12", "activity change, negative = inhibition": -73.3}, {"molecule": "Cc1c(NC(=O)c2cc(C(N)=O)nc3cc(F)ccc23)c(C(F)(F)F)nn1Cc1ccc(C(C)(C)C)cc1", "activity change, negative = inhibition": -95.1}, {"molecule": "C=C1[C@H](OC(=O)/C=C(\\C)CC)C[C@@H](C(C)C)[C@@H]2[C@H]([C@@H](C)OC(C)=O)C(=O)C[C@@H]12", "activity change, negative = inhibition": -14.8}, {"molecule": "Cc1ccc(NS(=O)(=O)c2cccc(C#N)c2)c2[nH]cc(C#N)c12", "activity change, negative = inhibition": -10.5}, {"molecule": "COc1ccc(/C=C\\c2cc(OC)c(OC)c(OC)c2)cc1O", "activity change, negative = inhibition": -68.5}]}]}
